Data on 23 compounds can be found in PubChem BioAssay (NCATS).

Values joined by “and” are separate entries in the source; they are usually repeats but may differ in a detail not shown here. Identical values can stand only once. Records with an inconclusive call do not appear. Unmarked numbers belong to inactive results. Active and inactive are the calls of the source. Calls come from the whole dose curve; as a rule, active = well fitted curve in the direction sought with a large enough effect; inconclusive = small, poorly fitted or top-dose-only effect, or another doubt; inactive = no such curve, though single readings can be large; an effect the other way counts as inactive or inconclusive.
% is set by controls: 0 for no effect and ±100 for the full control effect.

The subject of the first test is Tov112D. The test can be described thus: Primary qHTS to identify gynecologic anti-cancer compounds using libraries of approved drugs and bioactive compounds (AID 1345084). Note: nearly all actives have a fitted effect of over 55% in size. Note: potency is the fitted concentration of half-maximal effect. The note with it: Gynecologic cancer cell panel viability, ATPlite luminescence, 48 h; series mostly up to 57.5 µM; activity change, negative = cytotoxicity: at the top concentration. A digest of the protocol: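 Cell viability after 48 h drug treatment, ATPlite luminescence readout; five doses.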
In general terms: qHTS replaces the single test concentration by a dilution series.
With `CC(C)(C)NC(=O)Nc1cccc(Nc2ncc(F)c(NC(C)(C)CO)n2)c1`, the “activity change, negative = cytotoxicity” value is -23.6%.

As to `CC(C)OC(=O)C(C)(C)Oc1ccc(C(=O)c2ccc(Cl)cc2)cc1`, the “activity change, negative = cytotoxicity” value is -0.736%. Still for that read-out and setting: under `O=C(Nc1cccc(Br)c1)c1cccc(S(=O)(=O)N2CCCCCC2)c1` stands -5.74%. On the same count and under the same terms, under `C=C1C(=O)[C@@]23C(CC[C@@H]1[C@H]2O)[C@@]12CO[C@]3(O)[C@@H](O)[C@@H]1C(C)(C)CC[C@@H]2O` (stereo partly specified) stands -5.03%. In the case of `O=c1cc(CN2CCOCC2)occ1OCCCCCSc1ccnc2cc(C(F)(F)F)ccc12`, the “activity change, negative = cytotoxicity” value is -28.3%. With `CCOc1ccc(Nc2nc(-c3c(C)nc4ccccn34)cs2)cc1`, the Potency is 0.158 µM (active).

As to `COCCOC(=O)C1=C(C)NC2=C(C(=O)CC(c3ccccc3OC)C2)C1c1cccc(O)c1` (stereo unspecified), the “activity change, negative = cytotoxicity” value is -21.7%. Take `NC(=O)c1cccc2[nH]c(-c3ccc([C@H]4CCCN4)cc3F)nc12`: the Potency is 12.6 µM (active). Still for that read-out and setting: with `CC(=O)O[C@]1(C(C)=O)CC[C@H]2[C@@H]3C=C(Cl)C4=CC(=O)[C@@H]5C[C@@H]5[C@]4(C)[C@H]3CC[C@@]21C` the entry was “inactive”. As to `Cc1ccc(Nc2cc(-c3cccc(N4C(=O)c5ccccc5C4=O)c3)ncn2)cc1NS(C)(=O)=O`, the “activity change, negative = cytotoxicity” value was -24.2%. `CNC1CCC(N(Cc2cccc(-c3ccncc3)c2)C(=O)c2sc3c(F)ccc(F)c3c2Cl)CC1` (stereo unspecified): the “activity change, negative = cytotoxicity” value is -29.3%. In the case of `Cc1ccn(-c2ccc(-c3ncco3)cc2)c(=O)c1-c1ccc2nc(N)ncc2c1`, the “activity change, negative = cytotoxicity” value was 2.14%. The same measure, in the same setting: under `NC(=O)c1ccc2nc(-c3ccc(Oc4ccc(Cl)cc4)cc3)[nH]c2c1` stands -26.7%; under `CN(C)Cc1ccc(-c2nc3cccc4c3n2CCNC4=O)cc1`, -19.9%. Same read-out and setting: with `CN1C[C@H]2c3ccccc3Oc3ccc(Cl)cc3[C@@H]2C1` the figure was -6.88%.

Tested on in the next test: not listed separately
Description: Drug repurposing screens with cells derived from glioblastoma tumor samples (AID 1345199). Note: nearly all actives have a fitted effect of over 40% in size. The note with it: GBM patient neurospheres viability, ATP luminescence, 48 h; at 45.9 µM (top of the series); tumour line B. In a few lines:
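Four patient lines of CD133+ GBM neurospheres were screened at several concentrations; hits were retested in those lines plus three slower-growing GBM lines, using 48-hour treatment and ATP-based viability.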
For the compound `CN1[C@@H]2CCC[C@@H]1CC(NC(=O)c1nn(C)c3ccccc13)C2` (stereo partly specified), the activity, negative = cell killing is 0.357%. For the compound `CC(C)OC(=O)C(C)(C)Oc1ccc(C(=O)c2ccc(Cl)cc2)cc1`, the activity, negative = cell killing is -21.9%. On the same count and under the same terms, with `C[N+]1(C)[C@@H]2CC(OC(=O)[C@H](CO)c3ccccc3)C[C@H]1[C@H]1O[C@@H]12` (stereo partly specified) the figure was -9.31%. Still for that read-out and setting: with `Cc1cnc(C(=O)O)c[n+]1[O-]` the figure was -12.7% and -17.2% and -5.56%.

Take `Cc1nnc(C(C)C)n1C1C[C@H]2CC[C@@H](C1)N2CC[C@H](NC(=O)C1CCC(F)(F)CC1)c1ccccc1` (stereo partly specified): the activity, negative = cell killing was -4.81%.

Regarding `CCOC(=O)O[C@]1(C(=O)OCCl)CC[C@@H]2[C@H]3CCC4=CC(=O)C=C[C@]4(C)[C@@H]3[C@@H](O)C[C@@]21C`, the activity, negative = cell killing was -4.15%. Still for that read-out and setting: under `CC(=O)O[C@]1(C(C)=O)CC[C@H]2[C@@H]3C=C(Cl)C4=CC(=O)[C@@H]5C[C@@H]5[C@]4(C)[C@H]3CC[C@@]21C` stands -17.9%; under `N#C[C@H]1C[C@H]2C[C@@H]2N1C(=O)[C@@H](N)C12CC3CC(CC(O)(C3)C1)C2`, -2.78%. On the same count and under the same terms, with `CC1(C)O[C@H]2C[C@@H]3[C@H]4CCC5=CC(=O)C=C[C@]5(C)[C@@]4(F)[C@@H](O)C[C@]3(C)[C@]2(C(=O)CO)O1` the figure was -4.78%.

Turning to `NC[C@@H]1O[C@@H](O[C@H]2[C@@H](O)[C@H](O[C@@H]3[C@@H](O)[C@@H](N)C[C@H](N)[C@H]3O[C@H]3O[C@H](CN)[C@@H](O)[C@@H](O)[C@H]3N)O[C@H]2CO)[C@H](N)[C@@H](O)[C@@H]1O`, the activity, negative = cell killing is 5.16%. Regarding `CN1C[C@H]2c3ccccc3Oc3ccc(Cl)cc3[C@@H]2C1`, the activity, negative = cell killing is -17.5%.
